The results in this text go back to article PMC8384837, “Expanding the binding specificity for RNA recognition by a PUF domain”.

The target in one assay is PUM1 PUF domain R5-RFS (Homo sapiens, UniProt Q14671 828-1176, C1007R;R1008F;Q1011S). As to the kind of experiment: yeast three-hybrid, YBZ-1, SC-Leu-His + 0.5 mM 3-AT, 4 days. The note with it: tags: N-Gal4 AD-HA kept; label: inside an RPR1-promoter hybrid RNA with tandem MS2 sites; ssRNA. The procedure, abridged: (§1)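 Repeat regions from input (SC-Leu) and selection (SC-Leu-His + 0.5 mM 3-AT) plates were PCR-amplified and Illumina-sequenced after four days of growth. The cells were strain YBZ-1 with a LexA–MS2 coat fusion and a HIS3 reporter, co-expressing Pumilio-1 PUF domain libraries and matching RNA elements from a centromeric plasmid. The interaction score is the log change in variant frequency from input to selection, taken in log2 with a pseudocount of 1 for absent variants.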
As to “GGCUAGAACUAGUGGAUCCCCCGGCGCCCGGCGGCUCGAGCCCGGGUAAGUGUAAAUAGUCUGCAUGCCGCCGGGCGCCAUGCCUGCAGGUCGACUCUAGAAAACAUG”, the binding signal is 2.61 log2 enrichment (interaction score).

Take “GGCUAGAACUAGUGGAUCCCCCGGCGCCCGGCGGCUCGAGCCCGGGUAAGUGUUAAUAGUCUGCAUGCCGCCGGGCGCCAUGCCUGCAGGUCGACUCUAGAAAACAUG”: the binding signal is 5.12 log2 enrichment (interaction score). Consider “GGCUAGAACUAGUGGAUCCCCCGGCGCCCGGCGGCUCGAGCCCGGGUAAGUGUGAAUAGUCUGCAUGCCGCCGGGCGCCAUGCCUGCAGGUCGACUCUAGAAAACAUG”, for which the binding signal was 1.78 log2 enrichment (interaction score). “GGCUAGAACUAGUGGAUCCCCCGGCGCCCGGCGGCUCGAGCCCGGGUAAGUGUCAAUAGUCUGCAUGCCGCCGGGCGCCAUGCCUGCAGGUCGACUCUAGAAAACAUG”: the binding signal was 5.34 log2 enrichment (interaction score).

The target in a further assay is PUM1 PUF domain R1-YIR (Homo sapiens, UniProt Q14671 828-1176, S863Y;R864I;Q867R). The assay is described as above. The note with it: tags: N-Gal4 AD-HA kept; label: inside an RPR1-promoter hybrid RNA with tandem MS2 sites; ssRNA. The method in brief:
as §1
Take “GGCUAGAACUAGUGGAUCCCCCGGCGCCCGGCGGCUCGAGCCCGGGUAAGUGUAAAUCGUCUGCAUGCCGCCGGGCGCCAUGCCUGCAGGUCGACUCUAGAAAACAUG”: the binding signal was 6.92 log2 enrichment (interaction score). Take “GGCUAGAACUAGUGGAUCCCCCGGCGCCCGGCGGCUCGAGCCCGGGUAAGUGUAAAUUGUCUGCAUGCCGCCGGGCGCCAUGCCUGCAGGUCGACUCUAGAAAACAUG”: the binding signal is 4.41 log2 enrichment (interaction score). Still for that read-out and setting: under “GGCUAGAACUAGUGGAUCCCCCGGCGCCCGGCGGCUCGAGCCCGGGUAAGUGUAAAUAGUCUGCAUGCCGCCGGGCGCCAUGCCUGCAGGUCGACUCUAGAAAACAUG” stands 3.77 log2 enrichment (interaction score).
